# Measured values: PubChem BioAssay (NCI)
# About 79,000 compounds went through this panel and 15% of them were active in at least one assay; those are over-represented in the sample as a whole. A number with no mark means an inactive call. No stated cut-off is given here; in the data, active means growth inhibition above about 70%; inactive means the rest.
# Experiment: NCI Yeast Anticancer Drug Screen. Data for the cln2 rad14 strain (AID 165);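 further: 0% = growth equal to vehicle treated cultures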
# Details: S. cerevisiae cln2 rad14 strain, at 50.0 µM, active compounds read high
# Summary of the method: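 Each compound was tested on cln2 rad14 yeast. Inhibition of growth was calculated against vehicle-exposed controls.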
row,SMILES,growth inhibition [%]
1,CC1(C(=O)O)CCCC1C(=O)O (stereo not given),-8.05
2,COc1cccc2cc(C(=O)Nc3ccccc3)c(=N)oc12,9.3
3,O=C(O)CCn1cnc2c(=S)nc[nH]c21,-3.05
4,CN(C)CC(C)(C)C(=O)c1ccc(F)cc1,3.55
5,CCc1nnc(CC)n1N,-10.6
6,O=C(Nc1ccc2c(c1)C(O)c1ccccc1-2)C(F)(F)F (stereo not given),8.35
7,CC(=O)OC(C)(C)c1ccc2c(c1)C(=O)C[C@@H]1[C@](C)(C#N)CCC[C@]21C,-5.35
8,Fc1cccc(-c2nnc(-c3ccccc3)o2)c1,19.4
9,CC[C@]12CCCN3CCc4c(n(c5ccccc45)C(=O)C1)[C@@H]32,29.4
10,O=C(/C=C/c1ccc(O)cc1)c1cc(O)cc(O)c1,-8.95
11,COc1ccc2c(c1)CCCN1Cc3cc(OC)c(OC)cc3CC21 (stereo not given),14
12,OCCSCCCCCSCCO,-2.15
13,O=C(O)c1ccc(C2C3C=CC(C3)C2[N+](=O)[O-])cc1 (stereo not given),5.85
14,[N-]=[N+]=NC(=O)c1ccc(S(=O)(=O)c2ccc(F)cc2)cc1,7.85
15,CCN1C(=O)N(CC)C2(CC(=O)c3ccccc3O2)C1=O (stereo not given),7.15
16,COC(=O)C(O)c1ccc(C(C)C)cc1 (stereo not given),-33.2
17,O=CNCC1(c2ccccc2)CCNCC1,-1.7
18,OC1CCCCC1[n+]1ccccc1 (stereo not given),-24.1
19,CCN(CC)CCN(C)C(=O)C(=O)c1ccccc1,9.75
20,O=C1CCCC/C1=C\c1ccc([N+](=O)[O-])cc1,10.1

row,SMILES,growth inhibition [%]
1,CCC(=O)c1c2c(cc3ccccc13)CCCC2,3.85
2,O=C1c2ccccc2C(=O)c2c(Nc3ccc(Nc4cccc5c4C(=O)c4ccccc4C5=O)c4c3C(=O)c3ccccc3C4=O)cccc21,-3.2
3,CC1(C)OCC(Cc2ccc3c(c2)OCO3)CO1,-32.2
4,COC(=O)c1nc(N)nc(C(=O)OC)c1C(=O)c1ccc(Cl)cc1Cl,3.6
5,CN(c1ccccc1)S(=O)(=O)c1ccc(Cl)cc1,11.4
6,O=C(CC(C(=O)O)S(=O)(=O)O)Nc1ccc(S(=O)(=O)c2ccc(NC(=O)CC(C(=O)O)S(=O)(=O)O)cc2)cc1 (stereo not given),-5.55
7,N/C(=N\S(=O)(=O)c1cc(C(F)(F)F)cc(C(F)(F)F)c1)c1ccncc1,1.3
8,COC(=O)CCC(=O)Nc1cc(Cl)ccc1Cl,6.45
9,COc1ccc(/C=C2\N=C(N/N=C\C(O)C(O)C(O)C(O)CO)NC2=O)cc1 (stereo not given),5.45
10,CC1=NC=C(O)c2ccccc2O1,15.6
11,FC(F)(F)c1ccc2nc[nH]c2c1,-10.4
12,C=C1c2c(cc3c(c2O)c(=O)c2ccccc2n3C)OC1(C)C,-24.3
13,O=C(Nc1ccccn1)c1ccccc1,11.6
14,CCn1nc(C)c2c1C(=O)NCC(=O)N2,-10.4
15,COc1ccccc1/C=N/Nc1nnc2c3ccccc3c3ncccc3c2n1,-10.8
16,O=c1cc(-c2ccccc2)[nH]c2ncccc12,-9.4
17,COc1ccc(C(=O)c2ccccc2)c(OC(=O)Nc2c(Cl)cccc2Cl)c1,1.05
18,C=CCSc1nc2ccc(N3C(=O)C4C5C=CC(C5)C4C3=O)cc2s1 (stereo not given),-17.6
19,O=[N+]([O-])c1ccc(-c2noc(-c3ccccc3)c2C2=NCCN2)cc1,4.75
20,Cc1c(C)c2cc3c(=O)c(CCl)coc3c(C)c2oc1=O,15.6

# Experiment: NCI Yeast Anticancer Drug Screen. Data for the bub3 strain (AID 167)
# Details: S. cerevisiae bub3 mutant strain, at 50.0 µM, active compounds read high
# Summary of the method: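 Growth of a checkpoint-deficient yeast mutant is measured after compound exposure. Values represent inhibition relative to vehicle.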
row,SMILES,growth inhibition [%]
1,CC1(C(=O)O)CCCC1C(=O)O (stereo not given),-1.25
2,COc1cccc2cc(C(=O)Nc3ccccc3)c(=N)oc12,-37.9
3,O=C(O)CCn1cnc2c(=S)nc[nH]c21,-54.6
4,CN(C)CC(C)(C)C(=O)c1ccc(F)cc1,1.7
5,CCc1nnc(CC)n1N,16.4
6,O=C(Nc1ccc2c(c1)C(O)c1ccccc1-2)C(F)(F)F (stereo not given),6.85
7,CC(=O)OC(C)(C)c1ccc2c(c1)C(=O)C[C@@H]1[C@](C)(C#N)CCC[C@]21C,52.1
8,Fc1cccc(-c2nnc(-c3ccccc3)o2)c1,37.8
9,CC[C@]12CCCN3CCc4c(n(c5ccccc45)C(=O)C1)[C@@H]32,-25.6
10,O=C(/C=C/c1ccc(O)cc1)c1cc(O)cc(O)c1,-4.1
11,COc1ccc2c(c1)CCCN1Cc3cc(OC)c(OC)cc3CC21 (stereo not given),-1.1
12,OCCSCCCCCSCCO,-7.4
13,O=C(O)c1ccc(C2C3C=CC(C3)C2[N+](=O)[O-])cc1 (stereo not given),-12.5
14,[N-]=[N+]=NC(=O)c1ccc(S(=O)(=O)c2ccc(F)cc2)cc1,3
15,CCN1C(=O)N(CC)C2(CC(=O)c3ccccc3O2)C1=O (stereo not given),20.1
16,COC(=O)C(O)c1ccc(C(C)C)cc1 (stereo not given),-26.4
17,O=CNCC1(c2ccccc2)CCNCC1,4.4
18,OC1CCCCC1[n+]1ccccc1 (stereo not given),-7.35
19,CCN(CC)CCN(C)C(=O)C(=O)c1ccccc1,4.8
20,O=C1CCCC/C1=C\c1ccc([N+](=O)[O-])cc1,21.8

row,SMILES,growth inhibition [%]
1,CCC(=O)c1c2c(cc3ccccc13)CCCC2,38.2
2,O=C1c2ccccc2C(=O)c2c(Nc3ccc(Nc4cccc5c4C(=O)c4ccccc4C5=O)c4c3C(=O)c3ccccc3C4=O)cccc21,-19.3
3,CC1(C)OCC(Cc2ccc3c(c2)OCO3)CO1,22.5
4,COC(=O)c1nc(N)nc(C(=O)OC)c1C(=O)c1ccc(Cl)cc1Cl,-8.3
5,CN(c1ccccc1)S(=O)(=O)c1ccc(Cl)cc1,43.2
6,O=C(CC(C(=O)O)S(=O)(=O)O)Nc1ccc(S(=O)(=O)c2ccc(NC(=O)CC(C(=O)O)S(=O)(=O)O)cc2)cc1 (stereo not given),-7.9
7,N/C(=N\S(=O)(=O)c1cc(C(F)(F)F)cc(C(F)(F)F)c1)c1ccncc1,19.6
8,COC(=O)CCC(=O)Nc1cc(Cl)ccc1Cl,-4.15
9,COc1ccc(/C=C2\N=C(N/N=C\C(O)C(O)C(O)C(O)CO)NC2=O)cc1 (stereo not given),-3.8
10,CC1=NC=C(O)c2ccccc2O1,14.9
11,FC(F)(F)c1ccc2nc[nH]c2c1,9.6
12,C=C1c2c(cc3c(c2O)c(=O)c2ccccc2n3C)OC1(C)C,-25.8
13,O=C(Nc1ccccn1)c1ccccc1,26.4
14,CCn1nc(C)c2c1C(=O)NCC(=O)N2,-17.6
15,COc1ccccc1/C=N/Nc1nnc2c3ccccc3c3ncccc3c2n1,-8.55
16,O=c1cc(-c2ccccc2)[nH]c2ncccc12,-19.8
17,COc1ccc(C(=O)c2ccccc2)c(OC(=O)Nc2c(Cl)cccc2Cl)c1,-0.1
18,C=CCSc1nc2ccc(N3C(=O)C4C5C=CC(C5)C4C3=O)cc2s1 (stereo not given),-8.3
19,O=[N+]([O-])c1ccc(-c2noc(-c3ccccc3)c2C2=NCCN2)cc1,7.8
20,Cc1c(C)c2cc3c(=O)c(CCl)coc3c(C)c2oc1=O,-7.15
